According to PubChem BioAssay:
Calls of active or inactive are those of the source.

Columns and labels:
[1] = small molecules captured by biotinylated probe aFSTL3 – biochemical, small-molecule microarray, fluorescence 635/667, stem cell growth factor project, primary screen (AID 1064); details: higher = more signal;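 also: measures binding of the biotinylated anti-FSTL3 antibody to printed compounds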
[2] = binders from COS7 lysate, DM2A8 probe, primary screen, torsin A project, cell lysate, small-molecule microarray, fluorescence 635/667 (AID 1065); details: higher = more signal, COS7 lysate expressing mutant human TOR1A
[3] = small molecules captured by biotinylated probe aFGF2 – biochemical, small-molecule microarray, fluorescence 635/667, stem cell growth factor project, primary screen (AID 1067); details: higher = more signal;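 also: measures binding of biotinylated aFGF2 protein to printed compounds on slides; z-score merges feature fluorescence and signal-to-noise across triplicate slides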
[4] = small molecules captured by biotinylated probe aFGF10 – biochemical, small-molecule microarray, fluorescence 635/667, stem cell growth factor project, primary screen (AID 1071); details: higher = more signal;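 also: score merges 667 nm spot intensity and signal to noise from triplicate slides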
[5] = molecular target: Neurogenic locus notch homolog protein 2 (Homo sapiens) (UniProt Q04721); test: small molecules binding Notch2 protein – biochemical, small-molecule microarray, 635 nm fluorescence, stem cell growth factors, primary screen (AID 1073); details: higher = more signal
[6] = molecular target: Pro-neuregulin-1, membrane-bound isoform (Homo sapiens) (UniProt Q02297); test: small molecules binding neuregulin-1 protein – biochemical, small-molecule microarray, fluorescence 635/667, psychiatric disease protein project, primary screen (AID 1075); details: NRG1 binding, 635 nm fluorescence, higher = more signal;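 also: score combines 667 nm spot fluorescence with signal to noise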
[7] = tested on: Neuregulin-1 EGF-like domain; test: small molecules binding NRG1 EGF domain – biochemical, small-molecule microarray, 635 nm fluorescence, primary screen (AID 1081); details: higher = more signal;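 also: binding of the protein to compounds printed on small-molecule microarray slides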
[8] = FRG1 expression reporter modulators in myotubes – cell-based, C2C12 myotubes, firefly/Renilla luciferase, luminescence, FRG1 inhibition for FSHD, primary screen (AID 1084); details: FRG1 promoter luciferase, higher = more signal, called active from +8 up or from −8 down
[9] = small molecules captured by biotinylated probe aFST – biochemical, small-molecule microarray, fluorescence 635/667, stem cell growth factor project, primary screen (AID 1086); details: higher = more signal;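 also: score merges 667 nm fluorescence with signal-to-noise of each printed compound spot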
[10] = binders of probe aHhip on microarray, primary screen, stem cell growth factor project, biochemical, small-molecule microarray, fluorescence 635/667 (AID 1087); details: higher = more signal;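 also: score merges spot fluorescence at 667nm with spot signal to noise ratio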
[11] = tested on: PRMT1 (protein arginine N-methyltransferase 1); test: small molecules binding arginine methyltransferase PRMT1 – biochemical, small-molecule microarray, 635 nm fluorescence, primary screen (AID 1088); details: higher = more signal;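 also: binding of Prmt1 protein to compounds spotted on small-molecule microarray slides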
[12] = growth effects on S. cerevisiae YJM789 – YJM789 clinical isolate, OD600, 24 h, basal, primary screen (AID 1089); details: higher = more signal, called active from +8 up or from −8 down;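 also: growth of clinical yeast isolate S. cerevisiae YJM 789 seeded 1000 cells per well; test concentration not given here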
[13] = S. pombe growth modifiers, basal conditions – strain 972, OD600, 24 h, no modulator, primary screen (AID 1090);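 also: basal condition with compound alone and no growth modifier present; test concentration not given here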; details: S. pombe 972 growth, higher = more signal, called active from +8 up or from −8 down
[14] = budding yeast growth modifiers under rapamycin – strain BY4716, OD600, 96 h, primary screen (AID 1091); also: test concentration not given here; details: S. cerevisiae BY4716 + rapamycin, higher = more signal, called active from +8 up or from −8 down
[15] = molecular target: Torsin-1A-interacting protein 2 (Homo sapiens) (UniProt Q8NFQ8); test: small molecules binding lysate-expressed LULL1 – cell lysate, human LULL1 lysate, 635/667 nm fluorescence, primary screen (AID 1092); details: small-molecule microarray, hLULL1 lysate binding, 635 nm fluorescence; higher = more signal;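 also: probe is lysate of COS7 cells overexpressing human LULL1; score merges per-feature 667 nm fluorescence with signal-to-noise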
[16] = optical density change of DRC41 E. coli – strain DRC41, OD650, 24 h, E. coli filamentation project, primary screen (AID 1093);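 also: MC1000 strain lacking acrAB efflux and sulA so SOS filamentation is blocked; test concentration not given here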; details: E. coli DRC41 growth, higher = more signal, called active from +8 up or from −8 down
[17] = probe aLefty2 binding to arrayed compounds – biochemical, biotinylated probe, 635/667 nm fluorescence, primary screen (AID 1094); details: small-molecule microarray, higher = more signal;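 also: score merges spot fluorescence near 667 nm with spot signal-to-noise ratio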
[18] = tested on: Noggin (protein binding on small-molecule microarray); test: small molecules binding Noggin protein – biochemical, 635/667 nm fluorescence, primary screen (AID 1095); details: 635 nm fluorescence, higher = more signal;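 also: score merges 667 nm feature fluorescence with signal to noise over triplicate slides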
[19] = molecular target: Neurogenic locus notch homolog protein 3 (Homo sapiens) (UniProt Q9UM47); test: small molecules binding NOTCH3 protein – biochemical, 635/667 nm fluorescence, primary screen (AID 1096); details: small-molecule microarray, 635 nm fluorescence, higher = more signal
[20] = probe aEGFR binding to arrayed compounds – biochemical, biotinylated probe, 635/667 nm fluorescence, primary screen (AID 1097); details: small-molecule microarray, higher = more signal;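 also: probe is a biotinylated anti-EGFR antibody binding compounds printed on slides; score combines fluorescence near 667 nm and signal to noise of each spot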

Neurogenic locus notch homolog protein 3 (Homo sapiens), sequence (Q9UM47 whole entry, looked up): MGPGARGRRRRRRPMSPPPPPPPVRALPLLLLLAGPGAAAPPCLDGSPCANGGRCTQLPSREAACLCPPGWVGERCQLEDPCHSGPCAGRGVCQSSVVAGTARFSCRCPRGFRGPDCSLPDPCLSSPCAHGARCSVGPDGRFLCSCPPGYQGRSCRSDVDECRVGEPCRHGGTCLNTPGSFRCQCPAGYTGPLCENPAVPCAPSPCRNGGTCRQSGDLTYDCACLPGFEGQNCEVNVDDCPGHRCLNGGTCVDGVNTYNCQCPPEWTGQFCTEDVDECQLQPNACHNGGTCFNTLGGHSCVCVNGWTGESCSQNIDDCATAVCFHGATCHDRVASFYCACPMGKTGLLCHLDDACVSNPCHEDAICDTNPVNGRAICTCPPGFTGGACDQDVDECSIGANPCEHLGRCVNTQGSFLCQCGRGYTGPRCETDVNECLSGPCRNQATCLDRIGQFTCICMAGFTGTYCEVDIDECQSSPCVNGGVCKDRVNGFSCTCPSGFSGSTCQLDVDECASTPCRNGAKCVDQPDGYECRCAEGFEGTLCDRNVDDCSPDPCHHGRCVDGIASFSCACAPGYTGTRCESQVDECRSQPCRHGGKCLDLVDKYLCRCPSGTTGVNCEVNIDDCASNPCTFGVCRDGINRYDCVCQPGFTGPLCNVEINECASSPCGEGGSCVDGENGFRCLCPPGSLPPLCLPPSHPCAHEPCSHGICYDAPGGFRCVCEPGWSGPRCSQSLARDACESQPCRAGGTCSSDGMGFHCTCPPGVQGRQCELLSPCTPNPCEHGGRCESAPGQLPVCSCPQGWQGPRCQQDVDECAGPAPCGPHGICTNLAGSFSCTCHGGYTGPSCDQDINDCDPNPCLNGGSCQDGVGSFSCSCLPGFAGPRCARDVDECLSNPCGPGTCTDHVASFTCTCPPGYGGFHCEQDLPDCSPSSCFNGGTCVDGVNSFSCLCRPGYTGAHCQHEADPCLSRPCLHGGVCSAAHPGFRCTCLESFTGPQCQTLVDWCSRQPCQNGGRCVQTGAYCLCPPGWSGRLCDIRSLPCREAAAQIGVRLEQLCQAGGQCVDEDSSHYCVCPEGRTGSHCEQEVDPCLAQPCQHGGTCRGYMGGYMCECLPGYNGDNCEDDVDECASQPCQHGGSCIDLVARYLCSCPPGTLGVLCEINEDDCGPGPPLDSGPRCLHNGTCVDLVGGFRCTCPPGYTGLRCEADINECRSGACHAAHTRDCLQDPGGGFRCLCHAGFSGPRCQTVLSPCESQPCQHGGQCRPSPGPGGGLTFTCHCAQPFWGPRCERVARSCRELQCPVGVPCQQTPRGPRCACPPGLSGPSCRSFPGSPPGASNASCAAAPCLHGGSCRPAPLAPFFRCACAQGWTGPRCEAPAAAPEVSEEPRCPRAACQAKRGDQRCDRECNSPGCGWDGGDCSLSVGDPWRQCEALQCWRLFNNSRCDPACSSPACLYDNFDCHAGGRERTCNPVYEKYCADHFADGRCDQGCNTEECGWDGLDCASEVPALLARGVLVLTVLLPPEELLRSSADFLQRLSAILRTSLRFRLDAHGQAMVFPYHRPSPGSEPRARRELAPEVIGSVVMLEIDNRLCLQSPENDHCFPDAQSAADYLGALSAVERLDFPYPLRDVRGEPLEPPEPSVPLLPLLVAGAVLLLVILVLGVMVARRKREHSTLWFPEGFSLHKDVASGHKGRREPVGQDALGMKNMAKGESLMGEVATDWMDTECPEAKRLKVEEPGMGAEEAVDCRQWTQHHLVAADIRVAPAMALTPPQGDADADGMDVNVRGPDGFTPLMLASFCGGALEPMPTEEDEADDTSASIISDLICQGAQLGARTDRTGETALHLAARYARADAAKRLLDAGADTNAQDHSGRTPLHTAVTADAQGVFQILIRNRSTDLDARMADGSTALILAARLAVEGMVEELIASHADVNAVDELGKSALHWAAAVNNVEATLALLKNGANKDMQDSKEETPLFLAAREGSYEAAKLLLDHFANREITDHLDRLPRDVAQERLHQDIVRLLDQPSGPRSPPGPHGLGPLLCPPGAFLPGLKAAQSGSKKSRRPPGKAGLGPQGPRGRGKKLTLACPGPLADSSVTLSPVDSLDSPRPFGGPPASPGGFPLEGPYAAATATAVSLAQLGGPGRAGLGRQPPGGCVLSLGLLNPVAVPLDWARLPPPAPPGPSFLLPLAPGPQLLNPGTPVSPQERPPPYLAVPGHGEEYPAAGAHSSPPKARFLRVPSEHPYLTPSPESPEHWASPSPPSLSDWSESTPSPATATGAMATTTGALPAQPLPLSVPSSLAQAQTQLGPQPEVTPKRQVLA
Pro-neuregulin-1, membrane-bound isoform (Homo sapiens), sequence (Q02297 whole entry, looked up, the tested form may be a part, canonical isoform): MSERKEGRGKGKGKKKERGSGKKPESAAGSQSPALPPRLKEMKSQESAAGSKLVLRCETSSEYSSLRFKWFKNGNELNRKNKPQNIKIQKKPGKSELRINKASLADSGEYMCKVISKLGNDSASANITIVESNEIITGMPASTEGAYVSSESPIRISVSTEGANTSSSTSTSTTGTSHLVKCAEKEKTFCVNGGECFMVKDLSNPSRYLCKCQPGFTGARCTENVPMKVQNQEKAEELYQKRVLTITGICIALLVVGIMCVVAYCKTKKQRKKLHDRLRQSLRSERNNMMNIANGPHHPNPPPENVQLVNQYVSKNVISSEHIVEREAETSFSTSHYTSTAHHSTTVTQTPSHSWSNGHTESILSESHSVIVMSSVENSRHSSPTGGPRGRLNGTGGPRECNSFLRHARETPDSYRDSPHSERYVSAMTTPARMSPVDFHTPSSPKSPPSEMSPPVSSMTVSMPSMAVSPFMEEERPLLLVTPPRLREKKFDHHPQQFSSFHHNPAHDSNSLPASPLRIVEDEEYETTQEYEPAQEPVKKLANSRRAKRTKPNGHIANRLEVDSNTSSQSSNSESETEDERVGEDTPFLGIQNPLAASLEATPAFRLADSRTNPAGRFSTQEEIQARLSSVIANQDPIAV
Torsin-1A-interacting protein 2 (Homo sapiens), sequence (Q8NFQ8 whole entry, looked up): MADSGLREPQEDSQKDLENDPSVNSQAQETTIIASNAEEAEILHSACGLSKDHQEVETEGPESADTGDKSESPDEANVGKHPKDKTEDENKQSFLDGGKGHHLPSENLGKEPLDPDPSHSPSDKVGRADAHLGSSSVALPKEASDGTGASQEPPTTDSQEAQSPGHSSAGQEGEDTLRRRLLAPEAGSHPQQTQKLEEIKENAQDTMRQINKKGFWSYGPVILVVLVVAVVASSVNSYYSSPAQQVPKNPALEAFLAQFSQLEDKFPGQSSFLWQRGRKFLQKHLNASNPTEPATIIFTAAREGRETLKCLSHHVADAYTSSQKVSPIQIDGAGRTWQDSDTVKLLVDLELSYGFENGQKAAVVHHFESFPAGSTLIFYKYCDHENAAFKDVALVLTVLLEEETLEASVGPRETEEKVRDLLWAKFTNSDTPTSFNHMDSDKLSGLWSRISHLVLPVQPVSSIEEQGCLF

| Compound | composite z-score [1] | composite z-score [2] | composite z-score [3] | composite z-score [4] | composite z-score [5] | composite z-score [6] | composite z-score [7] | z-score [8] | composite z-score [9] | composite z-score [10] | composite z-score [11] | z-score [12] | z-score [13] | z-score [14] | composite z-score [15] | z-score [16] | composite z-score [17] | composite z-score [18] | composite z-score [19] | composite z-score [20] |
| --- | --- | --- | --- | --- | --- | --- | --- | --- | --- | --- | --- | --- | --- | --- | --- | --- | --- | --- | --- | --- |
| C=CCC(OC(C)=O)[C@@H]1[C@@H](N(Cc2cccc3ccccc23)C(=O)c2ccc(C)cc2)c2cc(OCCCO)ccc2N1C(=O)Cc1ccc2ccccc2c1 (stereo not given in full) | 0.151 | -0.124 | 0.0348 | 0.021 | -0.0785 | -0.158 | -0.665 | -2.29 (inactive) | 0.0338 | 0.127 | -0.52 | -1.8 (inactive) | -0.825 (inactive) | -0.614 (inactive) | 0.318 | 1.17 (inactive) | -0.113 | -0.206 | 0.141 | -0.184 |
| COc1cc2c(cc1OC)CN(C(=O)[C@@H]1[C@H]3C(=O)O[C@H](c4ccccc4)[C@H](c4ccccc4)N3[C@H](c3ccc(O)cc3)[C@@]13C(=O)Nc1ccc(C#CC4=CCCCC4)cc13)CC2 | 0.105 | 0.576 | -0.0899 | 0.864 | 1.48 | 0.347 | 1.13 | 0.561 (inactive) | 0.588 | 0.0479 | 1.55 | 1.63 (inactive) | -0.921 (inactive) | 1.88 (inactive) | 2.44 | 2.11 (inactive) | -0.0753 | 0.82 | 1.08 | 0.0324 |
| COC(=O)C(CC#Cc1ccc2c(c1)[C@]1(C(=O)N2)[C@H](C(=O)N2CCCCCCC2)[C@H]2C(=O)O[C@H](c3ccccc3)[C@H](c3ccccc3)N2[C@@H]1c1ccc(OCCO)cc1)C(=O)OC | 3.58 | 2.87 | 0.941 | 1.37 | 1.75 | 2.94 | 1.33 | 1.91 (inactive) | 3.35 | 2.77 | 1.52 | -0.0902 (inactive) | 0.563 (inactive) | 1.28 (inactive) | 5.35 | 0.149 (inactive) | 1.79 | 2.35 | 1.01 | 1.38 |
| COC(=O)[C@@]1(Cc2ccc(F)cc2)[C@H]2c3cc(C(=O)N(C)C)n(Cc4cccc5ccccc45)c3C[C@H]2CN1C(=O)c1ccccc1 | 1.84 | 1.71 | 0.398 | 1.16 | 0.77 | 1.13 | 1.33 | 0.255 (inactive) | 0.697 | 0.727 | -0.72 | 1.43 (inactive) | 1.54 (inactive) | 2.69 (inactive) | 4.03 | -1.15 (inactive) | 0.323 | -0.192 | -0.0287 | 0.0776 |
| CS(=O)(=O)CCOC(=O)C1=CC(CCCO)=CC(C2CC2)N(Cc2sc3ccccc3c2Cl)C=C1C(=O)OCCS(C)(=O)=O (stereo not given) | -0.143 | 0.0105 | 0.0498 | 0.4 | 1.36 | 1.92 | 1.18 | -0.133 (inactive) | 0.903 | -0.134 | 1.13 | -0.853 (inactive) | -5.1 (inactive) | -1.47 (inactive) | 3.09 | 0.189 (inactive) | 0.247 | 0.482 | 1.09 | 0.0432 |
| COc1cc(CO)cc(I)c1O[C@H]1C=C(C(=O)NCCO)C[C@@H](N(CCN2CCOCC2)C(=O)C2CCCO2)[C@@H]1O (stereo not given in full) | -0.351 | 0.193 | -0.109 | 0.228 | 1.14 | -0.34 | 0.201 | 0.104 (inactive) | 0.0496 | -0.0383 | -0.15 | 0.383 (inactive) | -0.455 (inactive) | 0.0665 (inactive) | 0.206 | 2.54 (inactive) | -0.172 | 0.34 | -0.204 | -0.0106 |
| O=C1C2C=CC(C(O)C3CCCCC3)N(Nc3ccccc3F)C2C(=O)N1c1ccccc1 (stereo not given) | 0.967 | 0.619 | 0.257 | 0.682 | 1.66 | 1.93 | 1.31 | -0.227 (inactive) | 1.55 | -0.0617 | 1.55 | 0.968 (inactive) | -0.645 (inactive) | 0.515 (inactive) | 3.24 | 0.256 (inactive) | 0.79 | 0.0994 | 1.02 | 0.239 |
| C=CC[C@H](O)c1ccc(O)c(F)c1 | 0.226 | -1.35 | -0.076 | -0.819 | -1.73 | -0.676 | -0.502 | 1.17 (inactive) | -1.39 | 0.414 | -0.255 | -0.63 (inactive) | -0.722 (inactive) | -1.56 (inactive) | -1.36 | -0.53 (inactive) | -0.103 | -0.529 | -0.579 | -0.115 |
| [N-]=[N+]=NCc1ccccc1C[C@@]1(C(N)=O)N=C(c2ccc(OCCCO)cc2)O[C@@H]1c1ccccc1N=[N+]=[N-] | -0.459 | -0.0227 | 0.0131 | 1.15 | 1.43 | 1.38 | 1.07 | -0.739 (inactive) | 0.926 | 0.0722 | 1.28 | -0.506 (inactive) | -0.292 (inactive) | -0.531 (inactive) | 3.22 | -0.331 (inactive) | 0.137 | 0.0508 | 0.516 | 0.0766 |
| COc1ccc([Si](C)(C)[C@@H]2[C@@H](CC(=O)N3CCC[C@H]3CO)O[C@]3(C(=O)N(Cc4cccc(N5C(=O)c6cccc7cccc5c67)c4)c4ccccc43)[C@H]2C)cc1 | -0.401 | 0.342 | -0.0666 | 0.219 | -0.321 | 1.22 | 1.06 | -1.01 (inactive) | 0.019 | -0.0618 | 1.34 | -0.702 (inactive) | -0.487 (inactive) | -0.158 (inactive) | 1.48 | 1.55 (inactive) | -0.0757 | 0.641 | 0.368 | -0.115 |
